Assay results taken from PubChem BioAssay AID720525 (National Center for Advancing Translational Sciences (NCATS), 2013).
Results filed as inconclusive are left out. A call without a number means that no potency is given here. Active and inactive are the calls of the source. Calls follow the shape of the dose curve; as a rule, active = well fitted activation curve with a large enough effect; inconclusive = small, poorly fitted or top-dose-only effect; inactive = no such curve, though single readings can be large or run the other way.

Assay: qHTS Assay for NPC1 Promoter Activators: Hit Validation Using Firefly Luciferase Read-Out for Rab9
Conditions: Huh7 Rab9 promoter firefly luciferase reporter, 24 h; series mostly up to 46.1 µM
Text: Niemann Pick Type C (NPC) is a rare neurodegenerative lipidosis that is characterized by lipid storage in the endosomal/lysosomal system. Treatment modalities for this devastating disease are currently non-existent due to the severe obstacles associated with accessing the central nervous system with proteins or genes. The majority of mutations causing NPC disease are missense mutations that are distributed throughout the length of the NPC1 protein, with the most prevalent being the I1061T allele. Although NPC1 mutant proteins may be functional, they are typically trapped in the ER due to misfolding. […] We have developed and optimized a cell based renilla luciferase reporter assay in 1536 well format for the identification of up-regulators of the mutant Rab9 promoter. This assay presents data on the validation of hits from the primary screen, which used a firefly luciferase read-out. NIH Chemical Genomics Center [NCGC] NIH Molecular Libraries Probe Production centers Network [MLPCN] MLPCN Grant: MH089375 Assay Submitter (PI): Yiannis A. Ioannou
Huh7 cells stably expressing NPC promoter-luciferase will be seeded at 1,500 cells/well in 5 uL in 1,536-well white opaque plates with 23 nL/well of compound in DMSO solution. The assay plates will be incubated at 37 deg C for 24 hours, after which 3 uL/well BriteLite plus luciferase detection reagent mixture (Perkin Elmer) will be added. Luminescence signal will be measured in a ViewLux plate reader (Perkin Elmer) after a 10 minute incubation at the room temperature.

Question: Which Potency does the source give for Cc1cccc(N2CCN(C(=S)c3ccccc3)CC2)c1 here?
Answer: inactive

Question: With O=C(CSc1nnc(-c2ccccc2)o1)Nc1ccccc1F as the compound, how does the Potency read?
Answer: 112 nM (active)

Question: With CC(C)CC(=O)N1CCN(c2ccc(NC(=O)c3ccco3)cc2)CC1 as the compound, how does the Potency read?
Answer: inactive

Question: With O=C(NC(=S)Nc1ccc(CN2CCCCC2)cc1)c1cc2ccccc2o1 as the compound, how does the Potency read?
Answer: inactive

Question: For CCOC(=O)c1ccc(NC(=O)Oc2cc(C)c(Cl)cc2C(C)C)cc1, which Potency is on record?
Answer: inactive

Question: With COc1ccc([N+](=O)[O-])cc1COc1ccc2c(-c3ccccc3)cc(=O)oc2c1 as the compound, how does the Potency read?
Answer: inactive

Question: Which Potency does the source give for Cc1ccc(NC(=O)COC(=O)C2C3CC4OC(=O)C2C4C3)cc1Cl (stereo not drawn) here?
Answer: inactive

Question: For N#CC/C(N)=N/NC(=O)CCCNc1ncc(C(F)(F)F)cc1Cl, which Potency is on record?
Answer: 19900 nM (active)

Question: With O=C(CSc1nccn1Cc1ccco1)Nc1ccccc1F as the compound, how does the Potency read?
Answer: inactive

Question: For CC1CCCN(S(=O)(=O)c2ccc(C(=O)Nc3nnc(-c4ccncc4)o3)cc2)C1 (stereo not drawn), which Potency is on record?
Answer: inactive

Question: Which Potency does the source give for CCc1cc2c(N=Nc3c(O)[nH]c4ccccc34)ncnc2s1 here?
Answer: inactive

Question: For COc1ccc(-c2csc(N(CCCN(C)C)C(=O)c3ccccc3C)n2)cc1, which Potency is on record?
Answer: inactive

Question: Which Potency does the source give for Cc1ccc(NC(=O)NC(=O)c2ccccc2)cc1F here?
Answer: 445 nM (active)
